# This is part of a sample that, as a whole, favours compounds with a hit. Of some 83,000 tested, about 20% had one in any assay.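 Percent growth is the endpoint: 0 to 100 indicates growth inhibition (40 means 60% inhibition), 0 means no net growth, and negative values indicate cell death.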 Values without a mark were called inactive. The source made the active and inactive calls.
# System: SK-MEL-28 melanoma
# Assay: NCI-60 one-dose screen, 48 h (100 = growth as untreated, 0 = no growth, -100 = all killed)
# Conditions: 10 µM
# Procedure: Growth inhibition of the SK-MEL-28 human tumor cell line is measured as a screen for anti-cancer activity. Cells are grown in 96 well plates and exposed to the test compound for 48 hours. Compounds are tested at a single concentration, which is 10^-5 M for most compounds. The reported endpoint is percent growth (GI% or GIPRCNT), where numbers from 0 - 100% represent growth inhibition, and numbers from -100% - 0 represent cell death. For example, a value of 40 represents 60% growth inhibition. A value of 0 means no net growth occurred over the course of the experiment. A value of -40 indicates 40% of cells at the beginning of the experiment died by the end of the experiment. A value of -100 means all cells are dead at the end of the experiment.
# NCI-60 Human Tumor Cell Lines Screen was performed using the standard one-dose NCI protocol, which is described in more detail at https://dtp.cancer.gov/discovery_development/nci-60/default.htm.
# Compounds with GIPRCNT values below 10 were considered active. Activity score was based on GIPRCNT using the following formula: […]
# Score is 0 for GIPRCNT values of 100 or above, 50 for GIPRCNT values of 0, and 100 for GIPRCNT values of -100.
row,Compound,growth
1,CN(C)CCc1cn(C2CCC2)c2cccc(O)c12,3.47% (active)
2,CC12OOC(C)(OO1)C2CCC(=O)NCCNc1ccnc2cc(Cl)ccc12 (stereo not given),104%
3,COCCOCCOCCOc1ccc(-n2cc(-c3ccc(O[C@H]4O[C@@H]5OC6(C)CC[C@H]7[C@H](C)CC[C@@H]([C@H]4C)[C@@]57OO6)cc3)nn2)cc1,44.6%
4,COC(=O)c1ccc(-n2cc(CCCN(CCNc3ccnc4cc(Cl)ccc34)C(=O)CCC(=O)O[C@@H]3O[C@@H]4OC5(C)CC[C@H]6[C@H](C)CC[C@@H]([C@H]3C)[C@@]46OO5)nn2)cc1,16.3%
5,COC(=O)C[C@](O)(CCC(C)C)C(=O)O[C@H]1C(OC)=C[C@@]23CCCN2CCc2cc4c(cc2[C@@H]13)OCO4,-32.9% (active)
6,C[C@H]1[C@H](OC(=O)CCC(=O)N(CCCc2cn(-c3ccc([N+](=O)[O-])cc3)nn2)CCNc2ccnc3cc(Cl)ccc23)O[C@@H]2OC3(C)CC[C@H]4[C@H](C)CC[C@@H]1[C@@]24OO3,50.7%
7,COc1ccc(OC)c(/C=C/C(=O)c2nc3ccccc3n2Cc2ccc(F)cc2)c1,-53% (active)
8,O=C(/C=C/c1ccc(Br)cc1)c1nc2ccccc2n1Cc1ccc(Br)cc1,-43.9% (active)
9,COc1ccc2cc([C@H](C)C(=O)[Se]CCC#N)ccc2c1,-37.9% (active)
10,COP(=O)(CC(F)(F)C(F)(F)F)OC,-58.1% (active)
11,O=C(NC([Se])=NC1CCCCC1)c1ccccc1,33.3%
12,O=C(/C=C/c1ccccc1)c1nc2ccccc2n1Cc1ccc(Br)cc1,-73.3% (active)
13,CC1=C(CCC=NNC(N)=O)C2=C(C)C3(CC3)[C@@](C)(O)C(=O)C2=C1,-79.8% (active)
14,O=C(/C=C/c1ccccc1Cl)c1nc2ccccc2n1Cc1ccc(F)cc1,-86.2% (active)
15,C=CC[Se]C(=O)c1cncc(C(=O)[Se]CC=C)c1,-39% (active)
16,C[C@H]1[C@H](OC(=O)CCC(=O)N(CCCc2cn(-c3ccc(C#N)cc3)nn2)CCNc2ccnc3cc(Cl)ccc23)O[C@@H]2OC3(C)CC[C@H]4[C@H](C)CC[C@@H]1[C@@]24OO3,59.5%
17,O=C(/C=C/c1ccco1)c1nc2ccccc2n1Cc1ccc(F)cc1,81.8%
18,CC[C@]12C=CCN3CC[C@@]4(c5ccc(OC)cc5N(C)[C@H]4[C@@](O)(C(=O)OC)[C@@H]1OC(=O)CCCC[P+](c1ccc(C)cc1)(c1ccc(C)cc1)c1ccc(C)cc1)[C@@H]32,-97.8% (active)
19,CCOP(=O)(OCC)C(NC(C)=O)C(=O)SCCN (stereo not given),108%
20,CC1=C(C=O)C2=C(C)C3(CC3)[C@@](C)(O)C(=O)C2=C1,23.3%

row,Compound,growth
1,CC12CCC3(CCC(=O)NCCCNc4ccnc5cc(Cl)ccc45)[C@@](C)(OO[C@]3(C)O1)O2,33.4%
2,C#CC[Se]C(=O)c1ccc(C(=O)[Se]CC#C)s1,104%
3,CC1=C(COCCOC(=O)c2ccc(S(=O)(=O)F)cc2)C2=C(C)C3(CC3)[C@@](C)(O)C(=O)C2=C1,-63.6% (active)
4,COc1cc2cc(C(=O)N3C[C@@H](CCl)c4c3cc(OC(=O)N3CCN(C(=O)CCC(=O)N5CCN(C)CC5)[C@@H]5CSSC[C@@H]53)c3ccccc43)[nH]c2c(OC)c1OC,-94.4% (active)
5,COC(=O)CCn1c(-c2ccc(-n3cc(-c4ccc(O[C@H]5O[C@@H]6OC7(C)CC[C@H]8[C@H](C)CC[C@@H]([C@H]5C)[C@@]68OO7)cc4)nn3)cc2)nc2ccccc21,28.6%
6,O=C(/C=C/c1cccc(Br)c1)c1nc2ccccc2n1Cc1ccc(Br)cc1,-53.4% (active)
7,CC(=O)Oc1ccccc1C(=O)[Se]C(=NC(C)C)NC(C)C,-85.5% (active)
8,C#CCCCN(CCNc1ccnc2cc(Cl)ccc12)C(=O)CCC(=O)O[C@@H]1O[C@@H]2OC3(C)CC[C@H]4[C@H](C)CC[C@@H]([C@H]1C)[C@@]24OO3,44.1%
9,CC(=C\C(=O)Oc1ccc2c3c1OC1C(O)CCC4(O)C(C2)N(CC2CCC2)CCC314)/C=C1\CCCc2ccccc21 (stereo not given),17.1%
10,C[C@H]1[C@H](OC(=O)CCC(=O)Nc2cnccn2)O[C@@H]2OC3(C)CC[C@H]4[C@H](C)CC[C@@H]1[C@@]24OO3,39.7%
11,O=C(/C=C/c1ccc(Cl)cc1)c1nc2ccccc2n1Cc1ccc(F)cc1,38.9%
12,CCOC(=O)C1=C(Nc2ccccc2)C(=O)OC12C(=O)Nc1ccccc12 (stereo not given),107%
13,CC(=O)Oc1ccccc1C(=O)NC([Se])=NC1CCCCC1,-14.7% (active)
14,COC(=O)C[C@](O)(CCC(C)C)C(=O)O[C@@H]1C(OC)=C[C@]23CCCN2CCc2cc4c(cc2[C@H]13)OCO4,-68.8% (active)
15,COc1cc(OC)c(S(=O)(=O)N(CCCl)CCCl)cc1C(=O)/C=C/c1cc(OC)c(OC)c(OC)c1,-68.5% (active)
16,CC[C@]12C=CCN3CC[C@@]4(c5ccc(OC)cc5N(C)[C@H]4[C@@](O)(C(=O)OC)[C@@H]1OC(=O)CCC[P+](C1CCCCC1)(C1CCCCC1)C1CCCCC1)[C@@H]32,-85.9% (active)
17,COc1cc(OC)c(S(=O)(=O)N(CCCl)CCCl)cc1C(=O)/C=C/c1ccc(C)cc1,102%
18,C=CC[Se]C(=O)c1ccc(C(=O)[Se]CC=C)s1,-70.8% (active)
19,CC[C@]12C=CCN3CC[C@@]4(c5ccc(OC)cc5N(C)[C@H]4[C@@](O)(C(=O)OC)[C@@H]1OC(=O)CCC[P+](c1ccc(F)cc1)(c1ccc(F)cc1)c1ccc(F)cc1)[C@@H]32,-24.1% (active)
20,CC[C@@]12CC(C(=O)OC)=C3Nc4cc5c(cc4[C@@]34CCN(C[C@H]3O[C@H]31)[C@@H]24)[C@@H]1[C@H](O5)[C@@H](O)[C@@]2(CC)CC(C(=O)OC)=C3Nc4cc(OC)ccc4[C@@]34CCN1[C@@H]24,27.1%

# From PubChem BioAssay (NCI)
